Our source for the growth values is PubChem BioAssay (NCI).

Values joined by “and” are separate entries in the source; they are usually repeats but may differ in a detail not shown here. Identical values can stand only once. Compounds without any hit were thinned out: in the full panel of roughly 83,000, 20% have a hit.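 Each cell line was grown in a 96-well plate and treated with one concentration of compound for 48 hours. Values below 10 were considered active.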 A number with no mark means an inactive call. Active and inactive are the calls of the source.

This assay concerns HL-60(TB) leukemia. Kind of assay: NCI-60 one-dose screen, 48 h (100 = growth as untreated, 0 = no growth, -100 = all killed). The following applies: 10 µM unless noted.
As for `CCOc1ccc(N(C)c2ccc(/C=C/C3=[N+](C)c4ccccc4C3(C)C)cc2)cc1`, the growth was -43.5% (active).

As to `COC1C(=O)CCC2(CO2)C1(O)C1(C)OC1CCC(C)C` (centres undefined), the growth is 68%. As to `Nc1ccccc1SC(CC(=O)c1ccccc1)c1c(Cl)cccc1Cl` (centres undefined), the growth was 54.8%. In the case of `COc1cc(C2CC(c3cc(OC)c(OCCCOc4ccc(-n5c(/C=C/c6ccccc6)nc6ccccc6c5=O)cc4)c(OC)c3)=NO2)cc(OC)c1OC` (centres undefined) it was 119%; in that of `O=C(Nc1ccc(I)cc1F)c1cc(Br)ccc1O`, -31.3% (active). With `CN(C)c1ccc2nc3ccc(=O)cc-3sc2c1`, the growth is -21.3% (active) and -7.59% (active).

For `CC(C)N1C(=O)/C(=C2\SC(=S)N(C(C)C)C2=O)SC1=S`, the growth was 100%. On to `CCN(CC)CCC(CNc1c2ccc(Cl)cc2nc2ccc(OC)cc12)c1ccccc1` (centres undefined), for which the growth is 28.7%. In the case of `Cc1ccc(NC(=O)c2ccc(CN3CCN(C)CC3)cc2)cc1Nc1nccc(-c2cccnc2)n1` it was 107% and 89.8%.

Consider `CCN(CC)CCNC(=O)c1cn2ncnc(Oc3ccc(NC(=O)Nc4ccc(Cl)c(C(F)(F)F)c4)cc3)c2c1C`, for which the growth is -40.8% (active). Take `OB(O)c1ccccc1`: the growth is 98.1%. Regarding `O=C(O)c1cccc(Br)c1`, the growth is 104% and 98.8%.

For the molecule `O=C(c1ccccc1)C1OC1c1ccc([N+](=O)[O-])cc1` (centres undefined), the growth was 61.6%. On to `O=C(c1ccccc1)C(CN1CCCCC1)c1ccccc1` (centres undefined), for which the growth is -43.7% (active). Then `COc1ccc(/C=C\c2cc(OC)c(OC)c(OC)c2)c(NS(=O)(=O)c2ccc(C(C)(C)C)cc2)c1O`, with 6.05% (active).

Take `Cc1cc(N)c2ccccc2[n+]1CCCCCCCCCC[n+]1c(C)cc(N)c2ccccc21`: the growth is -65% (active) and -69.4% (active). Regarding `Cc1ccc2nc3c(n2c1)C(=O)C(=O)c1ccccc1-3`, the growth is -59.1% (active).

Take `C/C=C\COc1cc(C)c(Cl)cc1Cl`: the growth is 105%. Take `COc1ccc2c(c1)C1(C(=O)N2)C(C#N)=C(c2ccccc2)Nc2c1c(-c1ccccc1)nn2-c1ccccc1` (centres undefined): the growth is 3.96% (active).

Turning to `O=c1c2ccccc2c2nccn2c2cc(Cl)ccc12`, the growth was 30.3%.

For the molecule `COC(=O)Nc1nc2ccc(C(=O)c3ccccc3)cc2[nH]1`, the growth is 7.13% (active) and -59.3% (active) and -3.38% (active). In the case of `CCCCCCCCCCCCCCCCCCOc1ccccc1CC(=O)OCCC[N+](C)(C)C` it was 9.1% (active); in that of `O=C(c1ccncc1)c1c(Cc2ccccc2)ccc2ccccc12`, 88.1%; in that of `NC1CCC(Nc2nc(NCc3ccc(-c4cccs4)nc3)c3ncn(C4CCCC4)c3n2)CC1` (centres undefined), -29.7% (active). For `O=C(O)c1cn(C2CC2)c2cc(N3CCN(C(=O)N(c4ccccc4)c4nc(-c5ccccc5)cs4)CC3)c(F)cc2c1=O`, the growth was -39.9% (active). Then `CC1=C(C(=O)OC(C)C)C(c2ccc3c(c2)OCO3)NC(=S)N1` (centres undefined), with 105%; and `OC1CCC(Oc2cccc3cnc(Nc4ccc5nc[nH]c5c4)nc23)CC1` (centres undefined), with -26.1% (active) and 9% (active).

`O=C(/C=C/c1cccc(Cl)c1)c1ccccc1`: the growth was 95.3% and 82.5%. For `CSc1oc(C)nc1[P+](c1ccccc1)(c1ccccc1)c1ccccc1`, the growth was 46.5%.
